Drawing on PubChem BioAssay, this text covers composite z-score and z-score for 9 compounds.

SMILES strings stand for the structures. Activity calls are given as the source filed them.

The nature of experiment [1]: small molecules captured by biotinylated probe aFSTL3 – biochemical, small-molecule microarray, fluorescence 635/667, stem cell growth factor project, primary screen (AID 1064).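 Further: measures binding of the biotinylated anti-FSTL3 antibody to printed compounds.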 The conditions noted are these: higher = more signal.
A short description of experiment [2]: binders from COS7 lysate, DM2A8 probe, primary screen, torsin A project, cell lysate, small-molecule microarray, fluorescence 635/667 (AID 1065). The conditions noted are these: higher = more signal, COS7 lysate expressing mutant human TOR1A.
Experiment [3] in a line: small molecules captured by biotinylated probe aFGF2 – biochemical, small-molecule microarray, fluorescence 635/667, stem cell growth factor project, primary screen (AID 1067).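 Further: measures binding of biotinylated aFGF2 protein to printed compounds on slides; z-score merges feature fluorescence and signal-to-noise across triplicate slides.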 The conditions noted are these: higher = more signal.
The nature of experiment [4]: small molecules captured by biotinylated probe aFGF10 – biochemical, small-molecule microarray, fluorescence 635/667, stem cell growth factor project, primary screen (AID 1071).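 Further: score merges 667 nm spot intensity and signal to noise from triplicate slides.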 The conditions noted are these: higher = more signal.
Experiment [5] addresses Neurogenic locus notch homolog protein 2 (Homo sapiens) (UniProt Q04721). Kind of experiment: small molecules binding Notch2 protein – biochemical, small-molecule microarray, 635 nm fluorescence, stem cell growth factors, primary screen (AID 1073). The conditions noted are these: higher = more signal.
The target in experiment [6] is Pro-neuregulin-1, membrane-bound isoform (Homo sapiens) (UniProt Q02297). Kind of experiment: small molecules binding neuregulin-1 protein – biochemical, small-molecule microarray, fluorescence 635/667, psychiatric disease protein project, primary screen (AID 1075).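 Further: score combines 667 nm spot fluorescence with signal to noise.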 The note with it: NRG1 binding, 635 nm fluorescence, higher = more signal.
Experiment [7] deals with Neuregulin-1 EGF-like domain. Kind of experiment: small molecules binding NRG1 EGF domain – biochemical, small-molecule microarray, 635 nm fluorescence, primary screen (AID 1081).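 Further: binding of the protein to compounds printed on small-molecule microarray slides.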 The conditions noted are these: higher = more signal.
Experiment [8] in a line: FRG1 expression reporter modulators in myotubes – cell-based, C2C12 myotubes, firefly/Renilla luciferase, luminescence, FRG1 inhibition for FSHD, primary screen (AID 1084). The note with it: FRG1 promoter luciferase, higher = more signal, called active from +8 up or from −8 down.
A short description of experiment [9]: small molecules captured by biotinylated probe aFST – biochemical, small-molecule microarray, fluorescence 635/667, stem cell growth factor project, primary screen (AID 1086).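 Further: score merges 667 nm fluorescence with signal-to-noise of each printed compound spot.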 The note with it: higher = more signal.
A short description of experiment [10]: binders of probe aHhip on microarray, primary screen, stem cell growth factor project, biochemical, small-molecule microarray, fluorescence 635/667 (AID 1087).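 Further: score merges spot fluorescence at 667nm with spot signal to noise ratio.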 The conditions noted are these: higher = more signal.
Experiment [11] concerns PRMT1 (protein arginine N-methyltransferase 1). Kind of experiment: small molecules binding arginine methyltransferase PRMT1 – biochemical, small-molecule microarray, 635 nm fluorescence, primary screen (AID 1088).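 Further: binding of Prmt1 protein to compounds spotted on small-molecule microarray slides.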 The note with it: higher = more signal.
Experiment [12] is described as follows: growth effects on S. cerevisiae YJM789 – YJM789 clinical isolate, OD600, 24 h, basal, primary screen (AID 1089).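 Further: growth of clinical yeast isolate S. cerevisiae YJM 789 seeded 1000 cells per well; test concentration not given here.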 The conditions noted are these: higher = more signal, called active from +8 up or from −8 down.
Experiment [13] in a line: S. pombe growth modifiers, basal conditions – strain 972, OD600, 24 h, no modulator, primary screen (AID 1090).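 Further: basal condition with compound alone and no growth modifier present; test concentration not given here.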 The note with it: S. pombe 972 growth, higher = more signal, called active from +8 up or from −8 down.
The nature of experiment [14]: budding yeast growth modifiers under rapamycin – strain BY4716, OD600, 96 h, primary screen (AID 1091). Further: test concentration not given here. The conditions noted are these: S. cerevisiae BY4716 + rapamycin, higher = more signal, called active from +8 up or from −8 down.
Experiment [15] concerns the target Torsin-1A-interacting protein 2 (Homo sapiens) (UniProt Q8NFQ8). Kind of experiment: small molecules binding lysate-expressed LULL1 – cell lysate, human LULL1 lysate, 635/667 nm fluorescence, primary screen (AID 1092).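 Further: probe is lysate of COS7 cells overexpressing human LULL1; score merges per-feature 667 nm fluorescence with signal-to-noise.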 The note with it: small-molecule microarray, hLULL1 lysate binding, 635 nm fluorescence; higher = more signal.
Experiment [16] can be described thus: optical density change of DRC41 E. coli – strain DRC41, OD650, 24 h, E. coli filamentation project, primary screen (AID 1093).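 Further: MC1000 strain lacking acrAB efflux and sulA so SOS filamentation is blocked; test concentration not given here.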 The conditions noted are these: E. coli DRC41 growth, higher = more signal, called active from +8 up or from −8 down.
Experiment [17] can be described thus: probe aLefty2 binding to arrayed compounds – biochemical, biotinylated probe, 635/667 nm fluorescence, primary screen (AID 1094).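 Further: score merges spot fluorescence near 667 nm with spot signal-to-noise ratio.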 The conditions noted are these: small-molecule microarray, higher = more signal.
For experiment [18], the system named is Noggin (protein binding on small-molecule microarray). Kind of experiment: small molecules binding Noggin protein – biochemical, 635/667 nm fluorescence, primary screen (AID 1095).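 Further: score merges 667 nm feature fluorescence with signal to noise over triplicate slides.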 The note with it: 635 nm fluorescence, higher = more signal.
Experiment [19] deals with Neurogenic locus notch homolog protein 3 (Homo sapiens) (UniProt Q9UM47). Kind of experiment: small molecules binding NOTCH3 protein – biochemical, 635/667 nm fluorescence, primary screen (AID 1096). The note with it: small-molecule microarray, 635 nm fluorescence, higher = more signal.
Experiment [20] in a line: probe aEGFR binding to arrayed compounds – biochemical, biotinylated probe, 635/667 nm fluorescence, primary screen (AID 1097).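 Further: probe is a biotinylated anti-EGFR antibody binding compounds printed on slides; score combines fluorescence near 667 nm and signal to noise of each spot.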 The conditions noted are these: small-molecule microarray, higher = more signal.

Neurogenic locus notch homolog protein 3 (Homo sapiens), sequence (Q9UM47 whole entry, looked up): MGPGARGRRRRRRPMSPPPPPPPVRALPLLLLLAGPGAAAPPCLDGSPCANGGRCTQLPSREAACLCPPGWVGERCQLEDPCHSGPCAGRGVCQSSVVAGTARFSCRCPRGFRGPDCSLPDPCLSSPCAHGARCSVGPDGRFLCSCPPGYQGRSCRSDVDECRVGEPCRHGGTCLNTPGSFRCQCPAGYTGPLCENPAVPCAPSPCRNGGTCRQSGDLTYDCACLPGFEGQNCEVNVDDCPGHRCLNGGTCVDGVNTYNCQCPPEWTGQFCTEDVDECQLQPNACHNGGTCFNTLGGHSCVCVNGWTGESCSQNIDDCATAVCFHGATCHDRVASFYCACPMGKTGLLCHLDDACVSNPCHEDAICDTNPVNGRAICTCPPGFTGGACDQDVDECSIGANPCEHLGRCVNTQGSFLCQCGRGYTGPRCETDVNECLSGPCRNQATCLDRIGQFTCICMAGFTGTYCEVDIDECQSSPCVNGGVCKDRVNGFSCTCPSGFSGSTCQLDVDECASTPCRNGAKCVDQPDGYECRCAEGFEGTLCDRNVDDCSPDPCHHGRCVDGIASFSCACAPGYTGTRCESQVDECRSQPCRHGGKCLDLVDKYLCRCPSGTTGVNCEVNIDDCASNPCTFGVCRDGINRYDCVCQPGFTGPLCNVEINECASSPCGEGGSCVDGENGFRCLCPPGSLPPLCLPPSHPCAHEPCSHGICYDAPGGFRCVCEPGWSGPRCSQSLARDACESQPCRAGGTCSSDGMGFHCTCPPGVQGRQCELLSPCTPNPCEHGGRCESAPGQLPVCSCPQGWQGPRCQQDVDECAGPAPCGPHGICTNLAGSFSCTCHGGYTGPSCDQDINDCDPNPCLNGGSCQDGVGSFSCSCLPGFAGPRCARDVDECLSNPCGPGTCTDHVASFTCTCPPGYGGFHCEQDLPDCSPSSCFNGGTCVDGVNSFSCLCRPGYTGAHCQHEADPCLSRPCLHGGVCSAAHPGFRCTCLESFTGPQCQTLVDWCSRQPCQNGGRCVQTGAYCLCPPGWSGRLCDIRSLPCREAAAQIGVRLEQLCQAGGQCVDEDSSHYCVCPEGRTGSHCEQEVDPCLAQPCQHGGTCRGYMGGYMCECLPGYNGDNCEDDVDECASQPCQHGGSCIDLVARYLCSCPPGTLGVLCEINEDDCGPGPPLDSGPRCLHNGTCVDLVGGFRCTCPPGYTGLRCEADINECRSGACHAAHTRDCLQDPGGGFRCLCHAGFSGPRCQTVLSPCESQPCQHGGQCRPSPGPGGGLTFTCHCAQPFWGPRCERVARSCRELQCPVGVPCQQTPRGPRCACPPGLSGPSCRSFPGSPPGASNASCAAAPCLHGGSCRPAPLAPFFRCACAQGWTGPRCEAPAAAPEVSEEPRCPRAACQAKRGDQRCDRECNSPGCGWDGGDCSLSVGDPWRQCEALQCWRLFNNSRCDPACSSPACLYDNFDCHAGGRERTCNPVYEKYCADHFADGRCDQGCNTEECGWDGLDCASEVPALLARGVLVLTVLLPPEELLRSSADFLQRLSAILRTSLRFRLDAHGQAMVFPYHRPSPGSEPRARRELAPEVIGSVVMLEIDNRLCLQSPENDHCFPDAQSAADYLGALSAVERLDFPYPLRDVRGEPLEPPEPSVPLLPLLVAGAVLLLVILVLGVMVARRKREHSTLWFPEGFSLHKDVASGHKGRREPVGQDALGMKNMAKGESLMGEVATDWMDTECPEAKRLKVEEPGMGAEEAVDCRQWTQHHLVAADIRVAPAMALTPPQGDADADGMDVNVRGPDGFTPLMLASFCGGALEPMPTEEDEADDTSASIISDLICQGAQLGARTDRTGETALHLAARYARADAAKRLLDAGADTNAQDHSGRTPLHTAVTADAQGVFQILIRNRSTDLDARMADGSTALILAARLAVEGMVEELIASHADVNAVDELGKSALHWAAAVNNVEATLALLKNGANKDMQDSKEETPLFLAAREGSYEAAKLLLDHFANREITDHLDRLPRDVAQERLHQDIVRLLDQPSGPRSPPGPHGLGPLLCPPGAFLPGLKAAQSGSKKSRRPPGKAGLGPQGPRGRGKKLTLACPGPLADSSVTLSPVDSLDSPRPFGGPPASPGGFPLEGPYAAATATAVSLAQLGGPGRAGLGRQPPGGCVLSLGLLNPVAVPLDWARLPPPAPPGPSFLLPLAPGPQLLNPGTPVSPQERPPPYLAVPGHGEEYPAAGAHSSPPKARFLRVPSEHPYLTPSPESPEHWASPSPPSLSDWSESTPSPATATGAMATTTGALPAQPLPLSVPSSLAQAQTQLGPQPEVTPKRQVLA
Pro-neuregulin-1, membrane-bound isoform (Homo sapiens), sequence (Q02297 whole entry, looked up, the tested form may be a part, canonical isoform): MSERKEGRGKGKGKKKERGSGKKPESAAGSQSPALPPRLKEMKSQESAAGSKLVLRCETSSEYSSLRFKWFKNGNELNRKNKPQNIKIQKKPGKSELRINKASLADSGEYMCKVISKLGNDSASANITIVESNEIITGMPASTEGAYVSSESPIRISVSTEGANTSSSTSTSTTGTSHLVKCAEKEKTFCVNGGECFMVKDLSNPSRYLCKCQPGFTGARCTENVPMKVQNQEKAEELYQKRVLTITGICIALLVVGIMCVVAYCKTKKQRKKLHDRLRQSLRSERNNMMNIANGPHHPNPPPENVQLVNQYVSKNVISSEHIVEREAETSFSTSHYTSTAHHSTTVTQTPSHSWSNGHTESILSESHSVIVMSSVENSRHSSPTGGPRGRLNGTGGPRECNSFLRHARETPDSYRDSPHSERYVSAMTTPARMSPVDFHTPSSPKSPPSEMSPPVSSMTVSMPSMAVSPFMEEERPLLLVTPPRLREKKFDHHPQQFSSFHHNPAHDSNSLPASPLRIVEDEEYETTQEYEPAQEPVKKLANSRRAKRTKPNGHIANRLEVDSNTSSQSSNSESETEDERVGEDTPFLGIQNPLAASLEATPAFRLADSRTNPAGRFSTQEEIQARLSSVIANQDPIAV
Torsin-1A-interacting protein 2 (Homo sapiens), sequence (Q8NFQ8 whole entry, looked up): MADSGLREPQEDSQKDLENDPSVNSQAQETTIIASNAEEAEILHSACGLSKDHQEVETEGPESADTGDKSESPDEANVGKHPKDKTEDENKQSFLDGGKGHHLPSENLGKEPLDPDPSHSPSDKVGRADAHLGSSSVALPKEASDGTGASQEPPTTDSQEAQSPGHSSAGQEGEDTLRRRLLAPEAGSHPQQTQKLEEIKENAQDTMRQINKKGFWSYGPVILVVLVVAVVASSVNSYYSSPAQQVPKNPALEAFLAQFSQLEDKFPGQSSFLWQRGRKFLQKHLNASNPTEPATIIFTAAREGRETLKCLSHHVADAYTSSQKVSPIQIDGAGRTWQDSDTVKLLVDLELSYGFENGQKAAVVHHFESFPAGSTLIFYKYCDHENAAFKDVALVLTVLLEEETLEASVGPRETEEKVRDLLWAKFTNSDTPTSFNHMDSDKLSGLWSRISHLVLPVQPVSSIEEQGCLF

As to `COCCCNC(=O)[C@@]1(Cc2ccccc2N=[N+]=[N-])COC(c2ccc(OCCCO)cc2)=N1`, the composite z-score in experiment [1] stood at 0.846; in experiment [2] it was 0.0792; in experiment [3] it was 0.146; in [4] it was 0.805; in experiment [5], 1; in [6] it was 1.54. In addition, the composite z-score in experiment [7] was 1.27; in experiment [9], 0.734; in experiment [10], -0.274; in [11] it was 1.43; in experiment [15] it was 3.13; in experiment [17], 0.219. The composite z-score in [18] was 0.0137; in experiment [19], 0.0417; in experiment [20], 0.507. The z-score in experiment [8] is 0.554 (inactive); in [12], -0.0885 (inactive); in experiment [13] it was -1.52 (inactive); in experiment [14] it was 0.0734 (inactive); in experiment [16], 1.39 (inactive).

As for `COC(=O)[C@@]1(Cc2ccccc2)[C@H]2c3cc(C(=O)N(C)C)n(Cc4c(CO)[nH]cc(C)c4=O)c3C[C@H]2CN1C(=O)c1ccccc1`, the composite z-score in experiment [1] was found to be 0.268; in experiment [2], 0.311; in [3] it was 0.206; in experiment [4] it was 0.528; in experiment [5] it was 1.53; in experiment [6] it was 1.49. Moreover, the composite z-score is 1.38 in experiment [7]; 0.608 in [9]; 0.0456 in [10]; 0.0795 in experiment [11]; 3.13 in [15]; 0.163 in experiment [17]. Further, the composite z-score is -0.38 in experiment [18], 0.447 in experiment [19] and 0.0288 in experiment [20]. Further, the z-score is -0.325 (inactive) in [8]; 0.469 (inactive) in experiment [12]; 1.51 (inactive) in experiment [13]; 0.0018 (inactive) in experiment [14]; -0.633 (inactive) in [16].

For the compound `COC(=O)[C@@]1(Cc2ccc(F)cc2)[C@H]2c3cc(C(=O)N4CCCC4)n(CCN4CNCC4=O)c3C[C@H]2CN1C(=O)c1ccccc1`, the composite z-score in experiment [1] turned out to be 0.144; in experiment [2], 1.56; in experiment [3] it was 0.0732; in experiment [4] it was 0.132; in [5], 1.26; in [6], 1.07. In addition, the composite z-score in [7] was found to be 1.35; in experiment [9], 1.26; in experiment [10], 0.178; in [11], 1.2; in experiment [15], 3.97; in experiment [17], 0.459. Further, the composite z-score is 0.46 in experiment [18], 0.842 in experiment [19] and 0.118 in experiment [20]. Further, the z-score was 4.7 (inactive) in [8]; 0.614 (inactive) in [12]; -0.198 (inactive) in [13]; 0.316 (inactive) in experiment [14]; -0.151 (inactive) in experiment [16].

Consider `CC(C)[Si](C#CCCCC#N)(O[C@H](c1ccccc1)c1cn([C@H](CO)Cc2ccccc2)nn1)C(C)C`, for which the composite z-score is -0.436 in [1]; 1.22 in [2]; -0.168 in experiment [3]; 0.202 in experiment [4]; 0.873 in experiment [5]; 1.44 in [6]. Besides, the composite z-score in experiment [7] is 1.21; in [9] it was -0.337; in experiment [10], 0.0373; in experiment [11], 0.848; in experiment [15], 1.25; in experiment [17], -0.181. Moreover, the composite z-score is 0.349 in experiment [18], 1.02 in experiment [19] and -0.0843 in experiment [20]. Moreover, the z-score was -0.325 (inactive) in experiment [8]; -2.62 (inactive) in [12]; -11.3 (active) in experiment [13]; -4.64 (inactive) in experiment [14]; 1.4 (inactive) in [16].

For the compound `CC(C)OC(=O)C=C1C[C@@H](c2ccc(C(F)(F)F)cc2)O[C@@H](c2ccc(C(F)(F)F)cc2)O1`, the composite z-score in experiment [1] was -0.187; in experiment [2], 1.92; in experiment [3] it was -0.0288; in experiment [4], 0.891; in experiment [5], -0.316; in experiment [6] it was 1.08. The composite z-score in experiment [7] was 1; in experiment [9], 0.0006; in experiment [10] it was -0.214; in experiment [11] it was 1.16; in experiment [15], 2.66; in experiment [17], -0.241. Moreover, the composite z-score in [18] was 0.105; in experiment [19] it was 0.324; in experiment [20] it was -0.195. The z-score in experiment [8] is 0.337 (inactive); in experiment [12], -1.84 (inactive); in experiment [13], -7.12 (inactive); in experiment [14] it was -1.52 (inactive); in experiment [16], 0.374 (inactive).

For the compound `CC(c1ccccc1)C(O)C1C=CC2C(=O)N(c3ccccc3)C(=O)C2N1Nc1ccc([N+](=O)[O-])cc1` (stereo not given), the composite z-score in experiment [1] was -0.263; in [2], 0.031; in experiment [3] it was -0.0265; in experiment [4], 0.772; in experiment [5] it was 1.62; in experiment [6], 1.58. Besides, the composite z-score was 1.11 in [7]; 0.745 in experiment [9]; -0.166 in [10]; 1.07 in experiment [11]; 3.55 in experiment [15]; 0.0249 in [17]. For the same compound, the composite z-score in experiment [18] was 0.361; in [19], 1.09; in experiment [20] it was -0.027. In addition, the z-score in experiment [8] is -1.32 (inactive); in [12] it was 0.197 (inactive); in experiment [13], 1.58 (inactive); in experiment [14] it was 1.78 (inactive); in experiment [16], 0.1 (inactive).

Consider `CN1C(=O)C2C=CC(C(O)COCc3ccccc3)N(N(c3ccccc3)c3ccccc3)C2C1=O` (stereo not given), for which the composite z-score in experiment [1] was 0.0199; in [2], -0.177; in [3], 0.0472; in experiment [4] it was 0.631; in experiment [5], 1.55; in experiment [6] it was 1.29. In addition, the composite z-score in experiment [7] is 1.03; in [9], 1.1; in [10] it was -0.0563; in experiment [11] it was 0.482; in [15], 2.11; in [17] it was 0.388. In addition, the composite z-score in [18] is -0.419; in [19], 0.894; in experiment [20], 0.726. For the same compound, the z-score in experiment [8] was 0.0958 (inactive); in experiment [12], 0.298 (inactive); in experiment [13] it was -1.86 (inactive); in experiment [14], 0.544 (inactive); in experiment [16], -0.0181 (inactive).

Turning to `COCCOC(=O)N1C(=O)[C@@]2(c3cc(C#CC4=CCCCC4)ccc31)[C@H](C(N)=O)[C@H]1C(=O)O[C@H](c3ccccc3)[C@H](c3ccccc3)N1[C@@H]2c1ccccc1OCCO`, the composite z-score in experiment [1] is 0.193; in experiment [2], 0.33; in [3], -0.0105; in [4], 0.999; in [5], 1.07; in [6] it was 1.47. Further, the composite z-score in experiment [7] was 1.34; in experiment [9] it was 0.306; in [10], 0.388; in experiment [11] it was 1.54; in experiment [15], 2.75; in experiment [17] it was -0.0028. The composite z-score is 0.551 in experiment [18], 1.11 in experiment [19] and -0.0056 in [20]. Further, the z-score in [8] was -0.343 (inactive); in experiment [12], 0.908 (inactive); in [13], 0.0645 (inactive); in [14] it was 1.99 (inactive); in [16], -0.0839 (inactive).

`COC(=O)c1nc2oc1CC[C@@H](CO)NC(=O)N(C)Cc1cnnn1C[C@H](Cc1ccccc1)NC2=O`: the composite z-score in experiment [1] is -0.195; in [2], -0.328; in experiment [3], -0.062; in [4] it was -0.135; in experiment [5], -0.444; in experiment [6], 0.243. Moreover, the composite z-score in [7] is 0.434; in experiment [9], -1.08; in experiment [10], -0.314; in experiment [11], 0.0909; in experiment [15], 0.715; in experiment [17] it was -0.331. In addition, the composite z-score was 0.419 in [18], -0.139 in experiment [19] and -0.287 in experiment [20]. Besides, the z-score in experiment [8] was -0.988 (inactive); in experiment [12], -1.04 (inactive); in [13] it was 0.127 (inactive); in experiment [14], -0.335 (inactive); in [16] it was 1.27 (inactive).
